Values joined by “and” are separate entries in the source; they are usually repeats but may differ in a detail not shown here. Equal values may be shown once. Compounds without any hit were thinned out: in the full panel of roughly 79,000, 15% have a hit. Active and inactive are the calls of the source. Rule as the data show it: active = growth inhibition above about 70%; inactive = the rest.
Key:
[1] = NCI Yeast Anticancer Drug Screen. Data for the rad50 strain (AID 155);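 also: 0% = growth of vehicle-only cultures of the same strain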; details: S. cerevisiae rad50 strain growth inhibition, active compounds read high; at 50.0 µM unless noted
Procedure, shortened: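 Readout: growth inhibition relative to vehicle-treated cultures. Compound exposure was carried out in a genetically defined yeast strain deficient in DNA damage repair.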

[2] = NCI Yeast Anticancer Drug Screen. Data for the mec2-1 strain (AID 157); details: S. cerevisiae mec2-1 strain, active compounds read high; at 50.0 µM unless noted
Procedure, shortened: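 mec2-1 yeast strain, carrying an alteration in DNA damage repair or cell cycle control, was exposed to compounds; growth inhibition was measured relative to vehicle-treated controls.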

[3] = NCI Yeast Anticancer Drug Screen. Data for the sgs1 mgt1 strain (AID 161);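 also: 0% = growth of cultures given vehicle only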; details: S. cerevisiae sgs1 mgt1 strain, active compounds read high; at 50.0 µM unless noted
Procedure, shortened: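 Growth of a repair-deficient yeast mutant was monitored after compound treatment and expressed as inhibition relative to vehicle-treated cultures.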

[4] = NCI Yeast Anticancer Drug Screen. Data for the cln2 rad14 strain (AID 165);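 also: 0% = growth equal to vehicle treated cultures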; details: S. cerevisiae cln2 rad14 strain, active compounds read high; at 50.0 µM unless noted
Procedure, shortened: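 Yeast carrying cln2 and rad14 alterations (cell cycle control and DNA damage repair) were exposed to compounds. Growth inhibition was measured against vehicle-treated controls.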

[5] = NCI Yeast Anticancer Drug Screen. Data for the bub3 strain (AID 167); details: S. cerevisiae bub3 mutant strain, active compounds read high; at 50.0 µM unless noted
Procedure, shortened: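 Readout: yeast growth inhibition, expressed relative to vehicle-only wells. The test organism is a mutant strain from a panel with lesions in DNA repair or checkpoint genes.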

[6] = NCI Yeast Anticancer Drug Screen. Data for the mlh1 rad18 strain (AID 175); details: S. cerevisiae mlh1 rad18 strain growth inhibition, active compounds read high; at 50.0 µM unless noted
Procedure, shortened: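 Growth inhibition of the yeast strain was measured after compound exposure and expressed relative to vehicle-treated controls. The strain carries defined defects in DNA damage repair.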

Measured: growth inhibition

COc1cccc2c1OC1(N3CCOCC3)CCCCC1C2C[N+](=O)[O-] (stereo unspecified)
inactive: [1] 6.8% | [2] -14% | [3] 12.3% | [4] 3.35% | [5] -7.9% | [6] -11.1%

c1ccc(CN2CCOC2)cc1
inactive: [1] 15.6% | [2] 5.85% | [3] -13.1% | [4] 11% | [5] -2.2% | [6] -35.6%

CC(CC(=O)Nc1ccccc1CC(c1c[nH]c2ccccc12)c1c[nH]c2ccccc12)C(=O)O (stereo unspecified)
inactive: [1] 0.6% | [2] -14.2% | [3] 3.4% | [4] -12.9% | [5] 6.7% | [6] 17.5%

CCOC(=O)c1[nH]c(C)c(/C=N/O)c1C
inactive: [1] 22.9% | [2] -1.8% | [3] 6.65% | [4] 13.6% | [5] 10.1% | [6] 15.2%

NC(=S)c1ccc2ccccc2c1
inactive: [1] 9.95% | [2] 13.9% | [3] 15.1% | [4] 6.15% | [5] 15.2% | [6] 9.2%

COc1ccc(COC(=O)Nc2ccccc2F)c(OC)c1OC
inactive: [1] 3.15% | [2] -9.55% | [3] 30.7% | [4] -3.55% | [5] 26.6% | [6] 16.7%

CC(=NCCCCN=C(C)c1cc(O)cc(Br)c1O)c1cc(O)cc(Br)c1O.[Co]
inactive: [1] 17.9% | [2] 17.9% | [3] 12.3% | [4] 6.45% | [5] 2.1% | [6] 24.4%

O=C(C/C(=N/O)c1ccccc1)c1ccccc1
inactive: [1] -14.7% | [2] -4.65% | [3] -8.5% | [4] 15.4% | [5] 5.35% | [6] -1.8%

O=C(O)C1(F)CC1(c1ccccc1)c1ccccc1 (stereo unspecified)
inactive: [1] -4.7% | [2] 9.7% | [3] 14.5% | [4] -38.2% | [5] 5.6% | [6] -7.8%

O=C(OCC(OC(=O)c1ccccc1)C(OC(=O)c1ccccc1)C(OC(=O)c1ccccc1)c1cnn(-c2ccccc2)n1)c1ccccc1 (stereo unspecified)
inactive: [1] 0.55% and 30.4% | [2] 3.85% and 38.2% | [3] -6.45% and 58.4% | [4] -13.4% and 47.3% | [5] -0.85% and 42.1% | [6] 12.9% and 34.9%

NNC(=O)c1nc2ccccc2s1
inactive: [1] 18.1% | [2] 4.75% | [3] -8.3% | [4] 5.95% | [5] 8.95% | [6] 20.6%

CSc1nc(C)cc(=O)[nH]1
inactive: [1] -12.1% | [2] -2.95% | [3] -17.9% | [4] 20% | [5] 5.5% | [6] -13.3%

CC12CCC(CC1(Cl)Cl)C2 (stereo unspecified)
inactive: [1] 9.75% | [2] -5.8% | [3] 21.1% | [4] 14.3% | [5] 4.7% | [6] 26.9%

Cc1nc2c3c(ccc2[nH]c1=O)C(=O)c1ccccc1C3=O
inactive: [1] 19.4% | [2] 11.6% | [3] 17.7% | [4] 16.9% | [5] 13.9% | [6] 38.2%

ClC(Cl)CN(Cc1ccccc1)c1ncc[nH]1
inactive: [1] 22.5% | [2] 6.25% | [3] 28% | [4] -59.2% | [5] 8.05% | [6] 17.6%

CC1CC(Nc2ccc(Br)cc2)N(C(=O)c2ccc(Br)cc2)O1 (stereo unspecified)
inactive: [1] -25.9% | [2] -1.2% | [3] 25.5% | [4] 5.65% | [5] -35% | [6] -2.8%

O=C(CC1CCCCC1)OCCOCCO
inactive: [1] -7.9% | [2] -5.7% | [3] -27.6% | [4] 3.35% | [5] -2.85% | [6] -3.5%

Nc1nccs1
inactive: [1] -0.45% | [2] -0.65% | [3] 4.75% | [4] 9.4% | [5] -3.15% | [6] 25.7%

CC(NC(C#N)CC12CC3CC(CC(C3)C1)C2)c1ccccc1 (stereo unspecified)
inactive: [1] -11.8% | [2] -11.4% | [3] -11.6% | [4] 12.2% | [5] 6.75% | [6] -30.6%

C1=C(c2ccccc2)N(C2CCCCC2)C(c2ccccc2)=CN1Cc1ccccc1
active: [6] 70.8%
inactive: [1] 45% | [2] 31.9% | [3] 69.5% | [4] 42% | [5] 50.1%

Cc1c2ccncc2c(C)c2c1[nH]c1ccc(O)cc12
inactive: [1] 16.9% | [2] 14.2% | [3] 43.9% | [4] 23.6% | [5] 19.5% | [6] 58.9%

Nc1c(N2CCOCC2)c(=O)nc2[nH]/c(=C\c3ccccc3)c(=O)n12
inactive: [1] 8.5% | [2] -20.7% | [3] 4.75% | [4] 22% | [5] 8% | [6] -46.8%

CCCCOc1c(Cl)c(Cl)cc(Cl)c1Cl
inactive: [1] -10.1% | [2] -15.8% | [3] -3.5% | [4] 2.2% | [5] 2.05% | [6] -17.1%

O=C(C(=C(I)I)c1ccccc1)c1ccccc1
inactive: [1] 7.7% | [2] -7.95% | [3] 25.1% | [4] -13.7% | [5] 13.6% | [6] -75.4%

CC1CCC(OC(=O)CCC2CCCCC2)CC1 (stereo unspecified)
inactive: [1] -1.6% | [2] -12.1% | [3] 4.35% | [4] -34.2% | [5] -12.4% | [6] -18.3%

CCOc1ccccc1/C=C1\N=C(c2ccc([N+](=O)[O-])cc2)OC1=O
inactive: [1] 22.5% | [2] 21.2% | [3] 38.7% | [4] 25.5% | [5] 30.1% | [6] 31%

CC1=C(C(=O)Nc2cc(=O)n(C)c(=O)n2C)C(c2cccc([N+](=O)[O-])c2)C(C(=O)Nc2cc(=O)n(C)c(=O)n2C)=C(C)N1
inactive: [1] 8.7% | [2] 32.1% | [3] 24.9% | [4] 21.9% | [5] 24.4% | [6] 41.8%

CCCOC(=O)CCCC(=O)N(C(C)C)C(C)C
inactive: [1] -12.3% | [2] -2.7% | [3] 12.2% | [4] -29.5% | [5] 21.9% | [6] 4.65%

CN(C)C=Nc1ccc2c3c(cccc13)-c1ccccc1-2
inactive: [1] -2.9% | [2] -24.1% | [3] 47.5% | [4] -0.35% | [5] 51.1% | [6] 41%

Cc1ccc2nc(NC(=O)C(=O)C(C#N)c3nc4ccccc4s3)sc2c1 (stereo unspecified)
inactive: [1] 11.2% | [2] 1.75% | [3] 19.7% | [4] 25.6% | [5] 18.5% | [6] 19.2%

O=C(CCC(=O)Nc1ccccc1C(F)(F)F)N/N=C1\C(=N\NC(=O)CCC(=O)Nc2ccccc2C(F)(F)F)C(c2ccc3c(c2)OCO3)Oc2ccccc21 (stereo unspecified)
inactive: [1] 19.4% | [2] 3.4% | [3] 1.15% | [4] -11% | [5] -5.05% | [6] 4.55%

CC(=O)Nc1ccc(C2NCc3cnc(C)nc3N2)cc1 (stereo unspecified)
inactive: [1] 0.35% | [2] -0.75% | [3] 0.15% | [4] -6.95% | [5] 10.2% | [6] 0.95%

Nc1ccccc1S(=O)(=O)Nc1ccccc1
inactive: [1] 30.9% | [2] 18.9% | [3] 12.5% | [4] -10.3% | [5] -28.4% | [6] 21.4%

CC(C)(C)c1ccncc1
inactive: [1] 8.45% | [2] 16.1% | [3] -16.4% | [4] -10.2% | [5] 5.15% | [6] -4.65%

O=C(NO)Nc1ccccc1Cl
inactive: [1] 6.45% | [2] 9.45% | [3] 10.5% | [4] -1.65% | [5] -4.25% | [6] 8.9%

CC(=O)Nc1cc(Cl)ccc1[N+](=O)[O-]
inactive: [1] 8.95% | [2] 9.35% | [3] 27.9% | [4] 1.25% | [5] 17.4% | [6] 5.95%

Cc1nc2ccccc2c(=O)n1NC(=O)Cc1ccccc1
inactive: [1] -22.6% | [2] -11.1% | [3] -7.45% | [4] 2.2% | [5] -12.4% | [6] -23.1%

COc1ccc(CCNC(=O)CCN2C(=O)CCC2=O)cc1OC
inactive: [1] 8.7% | [2] -12.8% | [3] 1.55% | [4] -3.25% | [5] -14.8% | [6] -2.9%

CCOC(OCC)C(=O)NC(Cc1ccccc1NC(=O)c1ccccc1)c1ccc2c(c1)OCO2 (stereo unspecified)
inactive: [1] 35.6% | [2] -1.05% | [3] 3.9% | [4] 4.8% | [5] 3.25% | [6] 21.4%

Cc1cc(O)cc(C)c1O
inactive: [1] 7.05% | [2] 5.45% | [3] 2.8% | [4] -23.4% | [5] -0.3% | [6] -7.75%

CCCCC(CCCC)C(=O)O
inactive: [1] -22.3% | [2] -9.65% | [3] -9.85% | [4] 50% | [5] 10.9% | [6] -9.3%

From PubChem BioAssay (NCI)
